Reference: the supplement of paper PMC10681739

Assays:
ETS1 [1] = target: T1, ETS1 (UniProt P14921); experiment: ETS1 binding intensity (PBM fluorescence), ETS1 alone (arbitrary fluorescence units); higher = stronger binding; details: ETS1 concentration 1 nM; RUNX1 concentration 0 nM
T1 sequence: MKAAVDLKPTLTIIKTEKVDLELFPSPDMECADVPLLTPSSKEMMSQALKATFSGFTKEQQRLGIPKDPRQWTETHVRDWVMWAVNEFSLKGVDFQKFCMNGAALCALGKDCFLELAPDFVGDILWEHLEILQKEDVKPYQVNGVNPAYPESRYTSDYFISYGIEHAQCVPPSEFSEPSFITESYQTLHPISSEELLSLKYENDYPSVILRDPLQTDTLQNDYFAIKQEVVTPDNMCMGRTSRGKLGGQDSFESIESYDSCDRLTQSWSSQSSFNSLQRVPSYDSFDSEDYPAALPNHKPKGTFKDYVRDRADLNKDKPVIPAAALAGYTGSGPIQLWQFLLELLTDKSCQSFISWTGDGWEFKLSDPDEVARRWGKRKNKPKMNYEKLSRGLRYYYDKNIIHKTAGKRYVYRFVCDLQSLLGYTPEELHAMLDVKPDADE

RUNX1 [2] = target: RUNX1 (UniProt Q01196); experiment: RUNX1 binding intensity (PBM fluorescence), RUNX1 alone (arbitrary fluorescence units); higher = stronger binding; details: RUNX1 concentration 2 nM; ETS1 concentration 0 nM
Sequence of RUNX1 (Q01196 whole entry): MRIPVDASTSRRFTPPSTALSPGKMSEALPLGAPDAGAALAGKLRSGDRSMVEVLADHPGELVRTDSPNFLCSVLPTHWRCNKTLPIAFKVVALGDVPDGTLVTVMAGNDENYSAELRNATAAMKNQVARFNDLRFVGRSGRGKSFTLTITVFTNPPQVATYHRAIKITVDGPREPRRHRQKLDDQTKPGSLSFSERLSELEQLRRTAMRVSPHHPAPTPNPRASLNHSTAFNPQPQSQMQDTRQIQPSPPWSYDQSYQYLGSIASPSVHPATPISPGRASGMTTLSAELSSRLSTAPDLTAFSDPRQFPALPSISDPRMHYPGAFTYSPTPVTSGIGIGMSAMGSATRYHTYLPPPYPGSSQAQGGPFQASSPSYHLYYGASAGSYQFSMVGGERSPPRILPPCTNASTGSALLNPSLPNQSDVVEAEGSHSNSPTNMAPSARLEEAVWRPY
Protocol: (§1)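 Cooperative gcPBM on 36-bp genomic probes with neighbouring ETS1 and RUNX1 sites. Recombinant human RUNX1 (2 nM) was incubated alone or with ETS1 (25 nM) and detected with anti-RUNX1 antibody plus Alexa488 secondary. Values are medians over 4 replicate spots; the RUNX1+ETS1 data were normalised to the RUNX1-only data. The probes sit in constant array flanks that are not printed.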

ETS1 [3] = target: T1, ETS1; experiment: ETS1 binding intensity (PBM fluorescence) in presence of RUNX1, normalised to ETS1-only experiment (arbitrary fluorescence units); higher = stronger binding; details: ETS1 concentration 1 nM; RUNX1 concentration 25 nM
RUNX1 [4] = target: RUNX1 (UniProt Q01196); experiment: RUNX1 binding intensity (PBM fluorescence) in presence of ETS1, normalised to RUNX1-only experiment (arbitrary fluorescence units); higher = stronger binding; details: RUNX1 concentration 2 nM; ETS1 concentration 25 nM
Protocol: as §1
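For RUNX1 binding intensity (PBM fluorescence) in presence of ETS1, normalised to RUNX1-only experiment in this document: Full-length recombinant human ETS1 or RUNX1 bound to double-stranded 36-bp genomic probes on microarrays, detected by protein-specific primary antibody and Alexa488 secondary, spot fluorescence as median of four replicate spots.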
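For RUNX1 binding intensity (PBM fluorescence), RUNX1 alone in this document: Full-length recombinant human RUNX1 bound to double-stranded 36-bp genomic probes on a high-density microarray, scored as Alexa488 fluorescence per spot via anti-RUNX1 antibody, median of four replicate spots.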

| Sequence | ETS1 binding intensity (ETS1 [1]) | RUNX1 binding intensity (RUNX1 [2]) | ETS1 binding intensity (ETS1 [3]) | RUNX1 binding intensity (RUNX1 [4]) |
| --- | --- | --- | --- | --- |
| CGGCTGGCAGGAAGTGGCCACTTGAACCGCAGATGC | 4480 | 1190 | 23300 | 3880 |
| TCGCTTCCGGTGTCGGTTACAGACTGTGGTTGCCAT | 3090 | 906 | 6190 | 3330 |
| TCATTCTCTGATAAAGGAAGTGGTTACAGCACAATT | 2910 | 822 | 10200 | 1270 |
| CTAGCTGTGGACAGGAAACGAGTGGTTTTTGTGATC | 5270 | 740 | 8040 | 1400 |
| CACCGCCGGAGTCCCGGATGTGGTTGCTAGGGCAGC | 5070 | 767 | 14900 | 3280 |
| TTTCTGACTTCCTGTGTGCTTCAGAAACCTCAATGA | 2020 | 830 | 2570 | 2110 |
| CAGGTTGTTGAGGATGTGGAGAAACCGCAACCTCGT | 581 | 3670 | 7360 | 6690 |
| TTGACCCGGACGTGGACAAAAGACCGCAAAGGACGC | 806 | 1100 | 3090 | 1540 |
| CCTCGCCCCCTTCCGCACCCACCCCACCGCGCTCCG | 807 | 2040 | 786 | 2360 |
| ATCTTACCCCGGAAATGACAACAGTGCCGCAAACTG | 7580 | 906 | 10400 | 1620 |
| CTTTGCAGGAAGCTGGGGTTCACCCACAGCCTTGTT | 749 | 729 | 857 | 878 |
| CCATCCAGGAAGCTTATGGTGCGACCGCAGTGTGCC | 508 | 908 | 1880 | 1160 |
| ACGTACGGGATGTGGGAGGTTTGTTTTGACCACACC | 492 | 830 | 936 | 1160 |
| CCGAGCTTAACGACATCCTGCGGCTCAGCGTGGAGG | 435 | 792 | 471 | 1190 |
| ACTTTCGCGACGCAGGAAGCGCCCACAAAGGGAGGA | 2020 | 802 | 3000 | 889 |
| ATGTACATAGATACAGGATGTGGGTTTGTTACAAAG | 7940 | 746 | 24400 | 3400 |
| TGCGCCGCTTCCGCTGCCCGAGGAAGAGCCGCAGTC | 1090 | 802 | 1230 | 1870 |
| TCTCCTTTCAGGAAGCTGCACCCAAACCACCCTCAG | 606 | 996 | 610 | 949 |
| CTGGTTTCCAACATCCTGTGGGCGGCCTGGTTTCAG | 1260 | 785 | 1270 | 2210 |
| AAACTCCCCCACTTCCGCCCACAGCCCTCTGGGCTT | 2010 | 984 | 2120 | 3490 |
| AGCCGCCACTTCCTGTCTCTGCGGGTGCATGCTCTT | 3730 | 863 | 5990 | 3580 |
| GATTTGTCACAGGAAGTACCCACAGGCCAAGAAGTG | 5230 | 817 | 5790 | 1260 |
| AAAGTAGGTCCGGTCCGCGGGTGCGGTCGGGCATGC | 427 | 686 | 545 | 878 |
| CCACCCACTTCCTGCCCTAGCTAGTGTGGTATTTTT | 1050 | 907 | 1640 | 7970 |
| CTTCACTATGCATCCTGTACTGCAACCACACCAAAC | 587 | 1350 | 793 | 1910 |
